Test results as given in PubChem BioAssay (NCI).
The panel holds about 79,000 compounds, 15% with a hit somewhere; the sample as a whole holds those more often. Calls of active or inactive are those of the source. Cut-off read from the data, not from the text of the source: active = growth inhibition above about 70%; inactive = the rest.

Experiments:
[1] = NCI Yeast Anticancer Drug Screen. Data for the rad50 strain (AID 155);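 note: 0% = growth of vehicle-only cultures of the same strain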; details: S. cerevisiae rad50 strain growth inhibition; at 50.0 µM; hits give high values
Method in brief: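 Genetically altered yeast (DNA repair pathway); compound treatment; growth inhibition vs vehicle ctrl.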

[2] = NCI Yeast Anticancer Drug Screen. Data for the mec2-1 strain (AID 157); details: S. cerevisiae mec2-1 strain, at 50.0 µM, hits give high values
Method in brief: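 Strain: mec2-1 (DNA repair/cell cycle alteration). Compound exposure, then growth measured; inhibition expressed relative to vehicle.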

[3] = NCI Yeast Anticancer Drug Screen. Data for the sgs1 mgt1 strain (AID 161);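 note: 0% = growth of cultures given vehicle only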; details: S. cerevisiae sgs1 mgt1 strain, at 50.0 µM, hits give high values
Method in brief: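 Inhibition of yeast growth, normalised to vehicle-treated controls, is reported for a strain bearing genetic alterations in DNA damage repair.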

[4] = NCI Yeast Anticancer Drug Screen. Data for the cln2 rad14 strain (AID 165);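 note: 0% = growth equal to vehicle treated cultures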; details: S. cerevisiae cln2 rad14 strain, at 50.0 µM, hits give high values
Method in brief: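 Compounds are applied to the cln2 rad14 yeast strain, and growth is then compared with that of vehicle-treated cultures to give inhibition.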

[5] = NCI Yeast Anticancer Drug Screen. Data for the bub3 strain (AID 167); details: S. cerevisiae bub3 mutant strain, at 50.0 µM, hits give high values
Method in brief: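 Yeast carrying a defined mutation is treated with each compound, and growth is compared with that of vehicle-exposed cells to give inhibition.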

[6] = NCI Yeast Anticancer Drug Screen. Data for the mlh1 rad18 strain (AID 175); details: S. cerevisiae mlh1 rad18 strain growth inhibition; at 50.0 µM; hits give high values
Method in brief: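 Read-out is yeast growth inhibition, calculated against vehicle-only controls. The compound was applied to a strain engineered with DNA damage repair alterations.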

Measured: growth inhibition

CC(C)c1ccc(NC(=S)NCCO)cc1
inactive: [1] -7.95% | [2] -4% | [3] -21.7% | [4] -9.65% | [5] -4.1% | [6] -10.9%

N#C/C(=C/c1cccc([N+](=O)[O-])c1)C(=O)O
inactive: [1] 38% | [2] 10.6% | [3] 22.6% | [4] 12.9% | [5] 15.8% | [6] 38%

CC(C)(S(=O)(=O)Oc1ccccc1)S(=O)(=O)Oc1ccccc1
inactive: [1] 1.6% | [2] 9.95% | [3] -15.4% | [4] -16.9% | [5] 49.8% | [6] 16.6%

OC12c3ccccc3C1CCCCCC21OCCCO1 (stereo unspecified)
inactive: [1] -9.4% | [2] -27.8% | [3] -31.8% | [4] -17.4% | [5] -8.4% | [6] -19.9%

CS(=O)(=O)OCCCCOS(C)(=O)=O
inactive: [1] -9.5% | [2] -23.9% | [3] 8.55% | [4] 2% | [5] 12.1% | [6] 0.05%

CC1CCN(C(=O)C(c2ccccc2)c2ccccc2)CC1
inactive: [1] 27% | [2] -7.05% | [3] -3.1% | [4] -18.8% | [5] 1.2% | [6] -4.75%

CC(Br)CCc1ccccc1Br (stereo unspecified)
inactive: [1] 3.95% | [2] -8.9% | [3] -2.95% | [4] -39.5% | [5] 19.9% | [6] 10.7%

CC(=O)Oc1cc(N(C)C)ccc1SC(Cl)(Cl)Cl
inactive: [1] -14.7% | [2] -17.9% | [3] -12.1% | [4] -61.6% | [5] 22.6% | [6] -25.6%

COC(CCC#N)c1ccc(Cl)cc1 (stereo unspecified)
inactive: [1] -31.9% | [2] -20.6% | [3] -26.6% | [4] 1.7% | [5] -31.9% | [6] -26.6%

CC(=O)Nc1ccc(C(N)=S)cc1
inactive: [1] 11.8% | [2] 7.5% | [3] 3.25% | [4] 5.4% | [5] 10.5% | [6] 4.1%

N#C/C(=C\N1CCNC1=S)C(=O)c1ccc2ccccc2c1
inactive: [1] 23.1% | [2] 1.75% | [3] -1.7% | [4] 0.55% | [5] 14.7% | [6] 11.6%

O=c1[nH]c2nc3ccccc3c(=O)n2/c1=C/c1ccc(Cl)cc1
inactive: [1] -1.6% | [2] 18.2% | [3] 43.4% | [4] 29.6% | [5] 14.1% | [6] -17.2%

O=C(O)c1cccc(-n2cnc3c(=O)[nH]cnc32)c1
inactive: [1] -0.25% | [2] -3.85% | [3] -5.85% | [4] -9.15% | [5] 8.6% | [6] -14.2%

CCOC(=O)c1c(C(F)(F)F)oc2c1ccc1nc3nonc3nc12
inactive: [1] 43.6% | [2] 21.6% | [3] 23.1% | [4] 27.5% | [5] 20.9% | [6] 35%

COc1cccc2c1ccc1nonc12
inactive: [1] 0.05% | [2] -4.1% | [3] -2.25% | [4] -50% | [5] -19.1% | [6] 2.2%

O=[N+]([O-])c1ccc(/C=C(/c2ccc([N+](=O)[O-])o2)S(=O)(=O)c2ccccc2)o1
active: [1] 86% | [3] 92.1% | [4] 71.1% | [6] 90.2%
inactive: [2] 67.7% | [5] 61%

COC(=O)C(C(=O)C(=O)Nc1ccc([N+](=O)[O-])cc1[N+](=O)[O-])c1nc2ccc(Cl)cc2[nH]c1=O (stereo unspecified)
inactive: [1] 10.2% | [2] 10.6% | [3] 39% | [4] 20.2% | [5] 12.5% | [6] 25.5%

CC(=O)C(/C=N\N=C(/C)c1cn[nH]c1C)=C(/C)O
inactive: [1] -54.8% | [2] -21.6% | [3] -18.7% | [4] -58.1% | [5] 8.6% | [6] -18.6%

O=[N+]([O-])c1ccc(O)c(C=NCCCN=Cc2cc([N+](=O)[O-])ccc2O)c1
inactive: [1] 0.7% | [2] 7.95% | [3] -5% | [4] -6.95% | [5] 9% | [6] -11.3%

Nc1ccc2cc(S(=O)(=O)O)cc(S(=O)(=O)O)c2c1
inactive: [1] 39.3% | [2] -5.2% | [3] 6.6% | [4] -18.9% | [5] -0.15% | [6] 31.8%

CC(=O)NC(C=O)C(O)C(O)C(O)C(=O)O (stereo unspecified)
inactive: [1] 21.7% | [2] -11.4% | [3] 2.3% | [4] 23.1% | [5] 8% | [6] 10.5%

Clc1ccc(Cl)nc1
inactive: [1] -8.25% | [2] -8.25% | [3] -8.2% | [4] -13.7% | [5] 2.75% | [6] 5.45%

CCCCOC(=O)C1C(c2ccc(Cl)cc2)NC(c2ccc(Cl)cc2)C(C(=O)OCCCC)S1(=O)=O (stereo unspecified)
inactive: [1] -28.2% | [2] -15.1% | [3] -14.5% | [4] -1.4% | [5] -2.35% | [6] -45.2%

CC12CC3CC/C(=N\O)C(C1)C3(N1CCOCC1)C/C2=N/O (stereo unspecified)
inactive: [1] -22.2% | [2] -16.7% | [3] -10.2% | [4] 0.3% | [5] -14.8% | [6] 8.8%

COC(=O)N1C(c2ccccc2)(c2ccccc2)CS1(=O)=O
inactive: [1] 15.2% | [2] 10.1% | [3] 9.3% | [4] 15.6% | [5] 11.8% | [6] 5.25%

O=C1C(=O)N(c2ccccc2Cl)C(=O)N1Cc1ccccc1
inactive: [1] 10.7% | [2] 8.45% | [3] 0.95% | [4] 13.8% | [5] 2.75% | [6] 2.1%

COc1cc(Br)c(C=Nc2cccc3ccc(OS(=O)(=O)c4ccc([N+](=O)[O-])cc4)cc23)cc1OC
inactive: [1] 7.6% | [2] -16.6% | [3] 0.65% | [4] 4.3% | [5] 5.5% | [6] 15.6%

COc1ccc(-c2cc(-c3cc(-c4ccc(OC)cc4)on3)no2)cc1
inactive: [1] -1.6% | [2] -5.75% | [3] -26% | [4] -7.45% | [5] -35.5% | [6] -1.05%

CC1/C(=N/O)CC(c2ccccc2)N(N=O)C1c1ccccc1 (stereo unspecified)
inactive: [1] 62.8% | [2] 46.2% | [3] 57.5% | [4] 18.8% | [5] 13.6% | [6] 46%

CCCCOC(=O)c1ccc(OC(=O)Nc2ccccc2)cc1
inactive: [1] 11.2% | [2] 6% | [3] 11.4% | [4] 7.7% | [5] 17.6% | [6] 3.7%

C/C(N=NC(=S)N1CCCC1)=C1\C=CC=CN1O
inactive: [1] 5.45% | [2] -8.35% | [3] 15.4% | [4] -5.6% | [5] 7.95% | [6] 22.9%

OC(c1cccc(OCc2ccccc2)c1)c1ccccn1 (stereo unspecified)
inactive: [1] 4.95% | [2] -6.6% | [3] 2.15% | [4] -20.9% | [5] 2.15% | [6] 2%

C1COCCN1.C1COCCN1.N.N.[Cl-].[Pt+2]
inactive: [1] -9.5% | [2] -5.4% | [3] -38.1% | [4] -14.2% | [5] -2.45% | [6] -14.8%

CC1(C)OC(=O)C(C)(C)OC1=O
inactive: [1] -11.7% | [2] -5% | [3] 7.05% | [4] 12.3% | [5] 8.4% | [6] -3.15%

Cc1cc(C)cc(C(=O)OC2CCCC2)c1
inactive: [1] 1.2% | [2] 0.35% | [3] -3.85% | [4] 4.5% | [5] -5.2% | [6] 22.9%

Cc1[nH]c2nccn2c(=O)c1CCCl
inactive: [1] 10.2% | [2] -14.7% | [3] 9.6% | [4] -13.2% | [5] -13.6% | [6] 7.1%

COc1ccc(NC(=O)CC(O)c2cccc(N)c2)cc1 (stereo unspecified)
inactive: [1] 22.3% | [2] -26.4% | [3] 26.3% | [4] 7.1% | [5] 25.1% | [6] 12.5%

CCOC(=O)CCC(=O)c1ccc2cc(OC)ccc2c1
inactive: [1] 5.55% | [2] 25.2% | [3] 11.8% | [4] -36% | [5] 34.9% | [6] 27.1%

C=C1C(=O)O[C@H]2[C@@H](O)[C@H](C)CCC[C@]3(C)O[C@H]3CC[C@@]3(C)O[C@@H]3C[C@@H]12
inactive: [1] 19.4% | [2] 37.2% | [4] 41.8% | [5] 61.1% | [6] 58.2%
active: [3] 70.5%

C/C(=C\c1ccccc1)C(O)S(=O)(=O)O (stereo unspecified)
inactive: [1] 4.5% | [2] -0.35% | [3] -2.9% | [4] 11.9% | [5] -12.1% | [6] -4.55%

CC(C)(C)c1ccc(SC(=O)NCCCl)cc1
inactive: [1] -1.55% | [2] 23.9% | [3] 14.2% | [4] -31.1% | [5] -5.4% | [6] -11.2%
